In the library only some 2.4% were active in any assay of this set; here they are far more common.
AmpC nodet inh = inhibitors of E. coli AmpC beta-lactamase without detergent | P00811 | AmpC nitrocefin hydrolysis, absorbance 480 nm, no detergent | Potency, µM (doses to about 28.7 µM), for the others: at the highest dose activity change, negative = inhibition | 1.8% of 71,000 active | AID 585; further: % of control where 0% means no effect
Target sequence (P00811 whole entry, looked up): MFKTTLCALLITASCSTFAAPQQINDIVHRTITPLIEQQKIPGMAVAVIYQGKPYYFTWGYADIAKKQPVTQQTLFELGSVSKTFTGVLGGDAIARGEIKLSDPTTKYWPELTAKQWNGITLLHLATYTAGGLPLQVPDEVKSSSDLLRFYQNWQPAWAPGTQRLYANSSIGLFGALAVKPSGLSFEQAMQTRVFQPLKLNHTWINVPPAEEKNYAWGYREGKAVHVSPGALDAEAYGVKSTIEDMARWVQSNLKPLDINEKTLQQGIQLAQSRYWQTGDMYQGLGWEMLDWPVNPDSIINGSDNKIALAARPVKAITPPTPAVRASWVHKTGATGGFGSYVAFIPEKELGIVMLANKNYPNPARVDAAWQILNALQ
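AmpC in 20 mM phosphate buffer pH 7.0 was preincubated 15 min at room temperature with compounds. Nitrocefin (800 uM stock) was then added and hydrolysis followed at 480 nm every 20 s for 4 min.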
AmpC inh det = blocks E. coli AmpC beta-lactamase in presence of detergent | purified AmpC, nitrocefin hydrolysis with detergent | Potency, µM (doses to about 28.7 µM), inactives show at the top dose activity change, negative = inhibition | 0.09% of 71,000 active; active means well fitted curve in the direction sought with a large enough effect; inconclusive means small, poorly fitted or top-dose-only effect; further: on the % scale 0 is the no-effect control and ±100 the full control effect
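E. coli AmpC (5.3 nM) in 20 mM phosphate pH 7.0 with 0.01% Triton X-100, preincubated 15 min RT with compound; nitrocefin (2 uL of 800 uM stock) hydrolysis followed by 480 nm absorbance every 20 s over 4 min.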
SmPrx2 inh = blocks S. mansoni peroxiredoxin 2 enzymatic activity; Potency, µM; S. mansoni Prx2 activity coupled to TGR/GSH (TGR is thioredoxin glutathione reductase), NADPH fluorescence loss, qHTS; 0.07% of 65,000 active; AID 448
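Purified S. mansoni TGR and Prx2 in pH 7.4 phosphate buffer with EDTA and Tween-20 were preincubated with compounds for 15 min. Further NADPH/GSH was added, then a 2.5 mM H2O2 aliquot initiated turnover, followed kinetically by NADPH fluorescence.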
Anthrax LT inh = anthrax lethal toxin internalization inhibition. Cells, anthrax lethal toxin internalization, FRET ratio (460/530). Potency, µM (titrated, usually from 40 µM), inactives show at the top dose activity change, negative = inhibition, hits mostly inhibitors. 0.67% of 70,000 active; further: on the % scale 0 is the no-effect control and ±100 the full control effect; nearly all actives have a fitted effect of over 50% in size
* hit, by the source's call; ? = inconclusive; nt = no result given; ! = a repeat was not active; [ ] = another dose, or the depositor's remark. Unless noted, the call rests on the fitted dose curve. Potency means the concentration at half of the fitted maximal effect.

SMILES | AmpC nodet inh | AmpC inh det | SmPrx2 inh | Anthrax LT inh
O=C(CC1Oc2ccccc2NC1=O)NCCCN1CCN(C2CCCCC2)CC1 (stereo not drawn) | 4µM*[single pt active] | 17% | ? | -8%
Cc1onc(-c2ccccc2Cl)c1C(=O)N[C@H]1C(=O)N2[C@H]1SC(C)(C)[C@H]2C(=O)O | 0.0016µM* | 0.002µM* | >57 | 2%[3.58 µM]
COCCCNC(=O)c1cc2c(=O)n(C)c3ccccc3c2n1C | 4µM*[single pt active] | 9% | >57 | 13%
COC(=O)c1ccc2c(c1)N(Cc1cc(C)ccc1C)C(=O)c1ccccc1S2=O (stereo not drawn) | 4µM*[single pt active] | 13% | >57 | -5%
N#Cc1c(N)nc(N2CCCC2)c(C#N)c1-c1ccc(Cl)cc1 | -16% | 4% | >57 | 1µM*
Cc1ccc(NC(=O)c2c(-c3c(F)cccc3Cl)noc2C)cc1F | -18% | -2% | nt | 10µM*
COc1cccc(-n2c(Cc3cc(=O)[nH]c(=O)[nH]3)nnc2SCc2cccnc2)c1 | 4µM*[single pt active] | 14% | >57 | -1%
C[C@@H](CCCCC(=O)Nc1ccc(C(F)(F)F)cc1)NCCc1cnc[nH]1 | 0% | 0% | >57 | -8%
COC(=O)c1ccccc1NC(=O)Nc1nnc(N2CCCCC2C)s1 (stereo not drawn) | 4µM*[single pt active] | 12% | >57 | 1.3µM*
CCOC(=O)N1CCC(NC(=O)C2CCCN(S(=O)(=O)c3cccnc3)C2)CC1 (stereo not drawn) | 4µM*[single pt active] | 12% | >57 | -5%
O=C(Cn1ncc2c(=O)oc3ccccc3c21)N(Cc1ccco1)C1CCCCC1 | 3.2µM*[single pt active] | 10% | >57 | -15%
COC(=O)C1=C(C)Nc2ccc(C)cc2S1 | 4µM*[single pt active] | 12% | >57 | -17%
O=c1ccc2cc(O[C@@H]3O[C@@H](CO)[C@@H](O)[C@@H](O)[C@H]3O)c(O)cc2o1 | 0% | 1% | >57 | ?
Cc1oc(-c2ccccc2F)nc1CS(=O)CC(=O)NCc1cccs1 (stereo not drawn) | 4µM*[single pt active] | 10% | >57 | 0%
N#Cc1ccc(CN2CCC3(CCNCC3)CC2)cc1 | 12% | -2% | >57 | -3%
CCCCCCCCCCCCCCCC(=O)O[C@H](CC(=O)O)C[N+](C)(C)C | 123% | -4% | >57 | ?
CCc1ccccc1N1CC23C=CC(O2)C(C(=O)OCC(C)C)C3C1=O (stereo not drawn) | 41% | 8% | >57 | 9%
CO[C@]1(NC(=O)[C@H](C(=O)O)c2ccc(O)cc2)C(=O)N2C(C(=O)O)=C(CSc3nnnn3C)CO[C@H]21 | -19%[12.8 µM] | -7%[12.8 µM] | >57 | ?
COC(=O)c1c(C)ccc2c(O)c3c(cc12)C(=O)c1c2c(cc(O)c1C3=O)[C@@]1(C)O[C@@](C)(O2)[C@@H](O)[C@H](N(C)C)[C@H]1O | -1%[5.75 µM] | 5%[5.75 µM] | >57 | 10%[8 µM]
CC(C)(C)NC(=O)C1CCCN(S(=O)(=O)c2cccc3cccnc23)C1 (stereo not drawn) | 4µM*[single pt active] | 12% | >57 | -6%
COc1cccc(-c2cncnc2NCc2cccs2)c1 | 10% | 4% | >57 | ?
c1ccc(-c2ccc(N3CC4(CCNCC4)C3)cc2)cc1 | 82% | -3% | >57 | 13µM*
CC(=O)OC[C@@H]1O[C@H](CCO/N=C(\C)CCN2CCCc3nc(C)c(C)cc32)C=C[C@@H]1OC(C)=O | nt | nt | nt | -1%[8 µM]
c1ccc(-c2ccc(N3CCCC4(CCNCC4)C3)cc2)cc1 | 116% | -4% | >57 | ?
N#C/C(C(=O)c1ccccc1)=C1/SC=C(N)N1c1ccccc1 | 13µM* | 11% | >57 | -29%
SMILES | AmpC nodet inh | AmpC inh det | SmPrx2 inh | Anthrax LT inh
O=C(c1cccc(F)c1)N1CCC[C@@]2(CCN(Cc3ccccc3)C2)C1 | 8% | -2% | >57 | -9%
COc1ccc(NC(=O)NCCCN2CCCCC2C)cc1 (stereo not drawn) | -7% | -1% | >57 | 1%
O=C(CSCc1ccc(Cl)cc1)c1ccco1 | 10µM*[single pt active] | 17% | >57 | -20%
CNCCCC12CCC(c3ccccc31)c1ccccc12 | 50% | -1% | >57 | 5µM*!
Oc1ccc(-c2nc(-c3ccc(O)c(O)c3)cs2)cc1 | -24% | 1% | nt | 13µM*
CCOC(=O)C1=C(CS(=O)(=O)c2ccc(F)c(C)c2)NC(=O)NC1c1ccc(O)c(O)c1 (stereo not drawn) | 4µM*[single pt active] | 10% | >57 | -8%
COc1cc2ccc(=O)oc2c(O)c1OCC=C(C)C | -3% | -1% | >57 | ?
CCOC(=O)C1CCN(C(=O)CN(c2ccc(OC)cc2)S(=O)(=O)c2c(C)noc2C)CC1 | 102% | 5% | >57 | 2%
CCCS(=O)(=O)N1CCCC(C(=O)NCCCN2CCN(c3ccccc3F)CC2)C1 (stereo not drawn) | 45% | -4% | >57 | -1%
CCOc1ccc(N(CC(=O)N2CCc3ccccc32)S(=O)(=O)c2c(C)noc2C)cc1 | 3.2µM*[single pt active] | 17% | >57 | ?

Source: PubChem
